Test [1] in a line: TOX21_p53_BLA_p2_viability: Viability Assessment in the Tox21 HCT-116 p53 Agonism Beta-lactamase Assay, Phase 2 (AID 2283591).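 Further: actives lower the ATP signal meaning cytotoxicity.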 The essentials: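 HCT116 p53-bla cells, 4000/well, dosed after 5 h plating (217-fold dilution of DMSO stocks) and incubated 16 h at 37C. Viability taken as cellular ATP by CellTiter-Glo luminescence after 30 min RT; signal loss marks cytotoxicity.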
Test [2] has as its target Cellular tumor antigen p53 (Homo sapiens) (UniProt P04637). The experiment in a line: TOX21_p53_BLA_p2_ratio: Tox21 HCT-116 p53 Agonism Beta-lactamase Assay, Ratio, Phase 2 (AID 2283592). The method, boiled down:
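Readout: blue/green (460/530 nm) FRET emission ratio after 2 h CCF4-AM loading at room temperature, excitation 405 nm. HCT116 p53 bla cells, 16 h compound exposure at 37C, 5% CO2; agonist direction fitted against DMSO baseline.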

Test [3] is described as follows: TOX21_p53_BLA_p3_viability: Viability Assessment in the Tox21 HCT-116 p53 Agonism Beta-lactamase Assay, Phase 3 (AID 2283593).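 Further: cells exposed to compound for 16 h before reading.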 The method, boiled down: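 HCT116 cells, 4000/well, dosed 5 h after plating by pin transfer (217-fold dilution from DMSO stock) and incubated 16 h at 37C, 5% CO2. Viability read as ATP luminescence with CellTiter-Glo after 30 min at room temperature.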

Test [4] deals with Cellular tumor antigen p53 (Homo sapiens) (UniProt P04637). The experiment in a line: TOX21_p53_BLA_p5_ratio: Tox21 HCT-116 p53 Agonism Beta-lactamase Assay, Ratio, Phase 5 (AID 2283599). The method, boiled down: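 HCT-116 p53-bla cells (4000/well) plated 5 h, dosed with compound (217-fold DMSO dilution) for 16 h at 37 C; CCF4-AM substrate 2 h at room temperature. Activity is the 460/530 nm emission ratio (405 nm excitation), fitted in gain-of-signal direction versus DMSO.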

A short description of test [5]: TOX21_p53_BLA_p5_viability: Viability Assessment in the Tox21 HCT-116 p53 Agonism Beta-lactamase Assay, Phase 5 (AID 2283600). The method, boiled down:
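ATP luminescence (CellTiter-Glo, 30 min, RT) served as the viability read-out, with loss of signal indicating cytotoxicity. Compounds in DMSO were pinned at a 217-fold dilution onto 4000 cells/well and incubated 16 h, 37C.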

Test [6] has as its target Cellular tumor antigen p53 (Homo sapiens) (UniProt P04637). Put plainly: TOX21_p53_BLA_p4_ratio: Tox21 HCT-116 p53 Agonism Beta-lactamase Assay, Ratio, Phase 4 (AID 2283601). The method, boiled down: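 HCT-116 p53 beta-lactamase reporter cells (4000/well) preincubated 5 h, then compound (217-fold dilution of DMSO stock) for 16 h at 37C. CCF4-AM substrate added 2 h at room temperature; 460/530 nm emission ratio fitted upward versus DMSO.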

The nature of test [7]: ACEA_ER_AUC_viability: ACEA Biosciences xCELLigence Real-Time Cell Analysis on Estrogen Receptor Agonism for Viability (AID 2283782).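 Further: hit means loss of impedance signal meaning reduced cell growth or viability.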 The essentials: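 Read-out: real-time electrical impedance (RT-CES) area under curve, loss of signal taken as reduced viability, normalized to DMSO baseline. T-47D cells, charcoal-stripped serum medium, compounds up to 100 uM final, continuous exposure, 80 h.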

Test [8] in a line: CCTE_Harrill_HTTr_Viability_MCF7: CCTE's 6-hour Cell Viability Assessment for the High-Throughput Transcriptomics (HTTr) Platform, in MCF-7 cells cultured in DMEM + 10% fetal bovine serum, Harrill Lab (AID 2284010; active means hit-call score of the fitted dose curve at least 0.9, where 1 is the maximum; inactive means score below 0.9). The method, boiled down:
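PI exclusion, high-content imaging; 8-pt dilution series, 6 h exposure; bidirectional fit vs DMSO (neg. ctrl/baseline); gain of signal = loss of membrane integrity.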

Test [9] can be described thus: CCTE_Harrill_HTTr_Apoptosis_MCF7: CCTE's 6-hour Apoptosis Assessment for the High-Throughput Transcriptomics (HTTr) Platform, in MCF-7 cells cultured in DMEM + 10% fetal bovine serum, Harrill Lab (AID 2284011; active means hit-call score of the fitted dose curve at least 0.9, where 1 is the maximum; inactive means score below 0.9). The method, boiled down:
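Read-out: CellEvent Caspase 3/7 Green signal by high content imaging, gain-of-signal indicating apoptosis. MCF-7 cells, DMEM + 10% FBS, eight-point dilution series, 6 h exposure. Curves fitted bidirectionally relative to DMSO negative control.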

A short description of test [10]: CCTE_Shafer_MEA_dev_firing_rate_mean: CCTE's Neural Network Formation Assay for Mean Firing Rate, Shafer Lab (AID 2284031; active means hit-call score of the fitted dose curve at least 0.9, where 1 is the maximum; inactive means score below 0.9). The essentials:
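Read-out: spike count/recording length, averaged over active electrodes, then AUC across days 5, 7, 9, 12. Rat cortical cultures on MEA; continuous 12-day exposure, media and treatment renewed DIV 5, 9; DMSO baseline.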

Test [11] is described as follows: CCTE_Shafer_MEA_dev_per_burst_spike_percent: CCTE's Neural Network Formation Assay for Percent of Spikes in a Burst, Shafer Lab (AID 2284032; active means hit-call score of the fitted dose curve at least 0.9, where 1 is the maximum; inactive means score below 0.9;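 further: fitted as a decrease in burst spike percentage below DMSO baseline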). The method, boiled down: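 Value is trapezoidal AUC over recordings on days 5, 7, 9 and 12 of the well-mean fraction of spikes falling in single-electrode bursts; rat cortical cultures exposed continuously from plating, treatment renewed DIV 5 and 9, fitted downward against DMSO.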

Test [12] is described as follows: CCTE_Shafer_MEA_dev_burst_rate: CCTE's Neural Network Formation Assay for Burst Rate, Shafer Lab (AID 2284042; active means hit-call score of the fitted dose curve at least 0.9, where 1 is the maximum; inactive means score below 0.9). The method, boiled down: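 Primary rat cortical neurons on PEI-coated 48-well MEA plates (laminin added with cells at plating) (16 electrodes/well), exposed from plating to day 12, dosing renewed at DIV 5 and 9. Burst rate averaged over active electrodes, recorded DIV 5, 7, 9, 12, summarized as AUC; loss versus DMSO.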

A short description of test [13]: CCTE_Shafer_MEA_dev_bursting_electrodes_number: CCTE's Neural Network Formation Assay for Number of Bursting Electrodes, Shafer Lab (AID 2284043).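 Further: potency is for loss of bursting electrodes relative to DMSO.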 The method, boiled down:
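Rat cortical primary neurons, 48-well MEA, 16 electrodes/well; dosing DIV 0–12, re-dosed with full media change DIV 5, 9. Recordings DIV 5/7/9/12, AxIS adaptive spike detector; bursting electrode = ≥1 burst/2 min. AUC across days; loss of signal vs DMSO.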

Test [14] in a line: CCTE_Shafer_MEA_dev_per_burst_interspike_interval: CCTE's Neural Network Formation Assay for Burst Interspike Interval, Shafer Lab (AID 2284044; active means hit-call score of the fitted dose curve at least 0.9, where 1 is the maximum; inactive means score below 0.9;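 further: potency for a decrease of within-burst interspike interval below DMSO level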). The method, boiled down: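 Readout is the average time between spikes inside single-electrode bursts, taken as a well mean across bursting electrodes. Cortical neurons from rat developed networks on MEA plates under continuous 12-day exposure; recordings on days 5, 7, 9 and 12 were integrated by trapezoidal AUC.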

The nature of test [15]: CCTE_Shafer_MEA_dev_burst_duration_mean: CCTE's Neural Network Formation Assay for Mean Burst Duration, Shafer Lab (AID 2284045; active means hit-call score of the fitted dose curve at least 0.9, where 1 is the maximum; inactive means score below 0.9). The method, boiled down:
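Rat cortical cultures, 1.5 x 10^5 cells/well with laminin drop; continuous dosing days 0–12, media plus treatment refreshed DIV 5, 9. AxIS adaptive spike detection; mean single-electrode burst duration, AUC over four recordings, negative direction vs DMSO.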

Test [16] is described as follows: CCTE_Shafer_MEA_dev_interburst_interval_mean: CCTE's Neural Network Formation Assay for Mean Interburst Interval, Shafer Lab (AID 2284046; active means hit-call score of the fitted dose curve at least 0.9, where 1 is the maximum; inactive means score below 0.9;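 further: well-mean interburst interval of bursting electrodes as AUC over four recording days; curve fitted for decrease in interburst interval relative to DMSO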). The method, boiled down:
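Recordings on days 5, 7, 9 and 12 give well-mean interburst interval across actively bursting electrodes, summarized as area under the curve. Cultures: rat cortical neurons, continuous exposure from day 0, compound renewed at feeds; decrease analyzed versus DMSO.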

Test [17] in a line: CCTE_Shafer_MEA_dev_inter_network_spike_interval_mean: CCTE's Neural Network Formation Assay for Mean Inter-network Spike Interval, Shafer Lab (AID 2284047; active means hit-call score of the fitted dose curve at least 0.9, where 1 is the maximum; inactive means score below 0.9). The essentials: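 Primary rat cortical neurons on 16-electrode MEA wells, exposed from plating day 0 through DIV 12, compound renewed at DIV 5 and 9 media changes. Mean interval between network-spike peaks recorded DIV 5, 7, 9, 12; collapsed as trapezoidal AUC, fitted downward versus DMSO.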

A short description of test [18]: CCTE_Shafer_MEA_dev_network_spike_number: CCTE's Neural Network Formation Assay for Number of Network Spikes, Shafer Lab (AID 2284048; active means hit-call score of the fitted dose curve at least 0.9, where 1 is the maximum; inactive means score below 0.9). The method, boiled down:
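Rat cortical primary cultures on 48-well MEA (16 electrodes/well); continuous exposure DIV 0–12, full medium and treatment exchange DIV 5, 9. Readout: network spike count, AxIS adaptive detection, recordings DIV 5/7/9/12 collapsed to AUC; loss-of-signal fit, DMSO baseline.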

Test [19] can be described thus: CCTE_Shafer_MEA_dev_network_spike_peak: CCTE's Neural Network Formation Assay for Mean Number of Electrodes in Network Spike, Shafer Lab (AID 2284049; active means hit-call score of the fitted dose curve at least 0.9, where 1 is the maximum; inactive means score below 0.9;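 further: fitted for loss of signal meaning fewer electrodes in network spikes than DMSO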). The method, boiled down:
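Network-spike peak electrode count from recordings on days 5, 7, 9 and 12 was combined as trapezoidal area under the curve. Rat cortical cultures were treated continuously from plating, with compound renewed at each feed (DIV 5, 9); fits versus DMSO.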

A short description of test [20]: CCTE_Shafer_MEA_dev_network_spike_duration_std: CCTE's Neural Network Formation Assay for Standard Deviation of Network Spike Duration, Shafer Lab (AID 2284052; active means hit-call score of the fitted dose curve at least 0.9, where 1 is the maximum; inactive means score below 0.9;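 further: area under curve of spike duration SD across recording days 5 to 12; hits are decreases in network spike duration SD versus DMSO vehicle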). The method, boiled down: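 Primary rat cortical neurons on PEI-coated 16-electrode MEA wells, exposed from plating day 0 through day 12 with compound renewed at DIV 5 and 9. Network spike duration SD recorded on days 5, 7, 9, 12, collapsed as trapezoidal AUC; loss-of-signal fit versus DMSO.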

Test [21] can be described thus: CCTE_Shafer_MEA_dev_per_network_spike_spike_number_mean: CCTE's Neural Network Formation Assay for Mean Number of Spikes in a Network Spike, Shafer Lab (AID 2284053; active means hit-call score of the fitted dose curve at least 0.9, where 1 is the maximum; inactive means score below 0.9). The method, boiled down:
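Primary rat cortical neurons on 48-well, 16-electrode MEA plates were exposed from plating to DIV 12, with dosing renewed on DIV 5 and 9. Spikes per network spike (0.05 s peak window) were recorded on DIV 5, 7, 9 and 12 and collapsed as trapezoidal AUC versus DMSO.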

Test [22] in a line: CCTE_Shafer_MEA_dev_per_network_spike_spike_percent: CCTE's Neural Network Formation Assay for Percent of Spikes in a Network Spike, Shafer Lab (AID 2284054; active means hit-call score of the fitted dose curve at least 0.9, where 1 is the maximum; inactive means score below 0.9). The method, boiled down:
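Read-out: percent of spikes falling in a 0.05 s window at network-spike peak, from spontaneous MEA recordings on days 5, 7, 9 and 12; trapezoidal AUC; loss of signal versus DMSO. Rat cortical cultures, compound present throughout.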

Test [23] in a line: CCTE_Shafer_MEA_dev_mutual_information_norm: CCTE's Neural Network Formation Assay for Mutual Information Normalization, Shafer Lab (AID 2284091; active means hit-call score of the fitted dose curve at least 0.9, where 1 is the maximum; inactive means score below 0.9). The essentials: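 Neurons from rat cortex were seeded at 1.5 x 10^5 cells/well onto PEI-coated MEAs in a laminin drop, then exposed to compound from day 0 for twelve days. Network recordings on four days gave mutual information, summarised by AUC relative to DMSO.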

The nature of test [24]: TAMU_PeakParms_SingleDonor1434_Chronotropy: Texas A&M University (TAMU) 1.5-hr Human Induced Pluripotent Stem Cell (iPSC)-derived Cardiomyocytes Calcium (Ca+2) Flux Assay for Cardiotoxicity: Chronotropy (changes in peak frequency) (AID 2284217; active means hit-call score of the fitted dose curve at least 0.9, where 1 is the maximum; inactive means score below 0.9). As to conditions: actives raise or lower the signal. The essentials:
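iPSC-derived cardiomyocytes (single donor 1434) dosed at 0.2, 1, 10 and 100 uM in 0.5% DMSO for 1.5 h at 37C; Ca2+ dye fluorescence gave average beat frequency. Zero-beat points removed; bidirectional fit versus DMSO, POD as EC05.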

Test [25] in a line: TAMU_PeakParms_SingleDonor1434_Asystole: Texas A&M University (TAMU) 1.5-hr Human Induced Pluripotent Stem Cell (iPSC)-derived Cardiomyocytes Calcium (Ca+2) Flux Assay for Cardiotoxicity: Asystole (quiescence of beating) (AID 2284328). The essentials: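 Donor 1434 iPSC-cardiomyocytes exposed 90 min at 37C, 5% CO2, to 0.2, 1, 10 and 100 uM in 0.5% DMSO. Ca2+ dye fluorescence gave average peak frequency; POD is EC95, a 95% beat-rate drop versus controls.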

Test [26] has as its target Cellular tumor antigen p53 (Homo sapiens) (UniProt P04637). The experiment in a line: TOX21_p53_BLA_p3_ratio: Tox21 HCT-116 p53 Agonism Beta-lactamase Assay, Ratio, Phase 3 (AID 2283596). The essentials: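 Cells were seeded at 4000/well, rested 5 h at 37C, then dosed with DMSO compound solutions (217-fold dilution) for 16 h. CCF4-AM substrate was loaded for 2 h at room temperature, and the 460/530 nm emission ratio was fitted for gain of signal versus DMSO.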

Test [27] can be described thus: TOX21_p53_BLA_p4_viability: Viability Assessment in the Tox21 HCT-116 p53 Agonism Beta-lactamase Assay, Phase 4 (AID 2283597).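 Further: hits lower the luminescence signal meaning cytotoxicity.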 The method, boiled down: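 ATP content by CellTiter-Glo luminescence, 30 min RT, read after the beta-lactamase ratio step. Cells: HCT116, 4000/well, compound added after 5 h, exposure 16 h at 37C. Signal loss = reduced viability.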

One may read the AC50 as the midpoint of the concentration-response curve, whichever way the signal moves.

The structures appear in SMILES notation. Results filed as inconclusive are left out. The source made the active and inactive calls. How the source made its calls, unless noted: active means hit-call score of the fitted dose curve at least 0.9, where 1 is the maximum; inconclusive means response in the unintended direction; inactive means score below 0.9.

Chain of Cellular tumor antigen p53 (Homo sapiens) (P04637 whole entry, looked up): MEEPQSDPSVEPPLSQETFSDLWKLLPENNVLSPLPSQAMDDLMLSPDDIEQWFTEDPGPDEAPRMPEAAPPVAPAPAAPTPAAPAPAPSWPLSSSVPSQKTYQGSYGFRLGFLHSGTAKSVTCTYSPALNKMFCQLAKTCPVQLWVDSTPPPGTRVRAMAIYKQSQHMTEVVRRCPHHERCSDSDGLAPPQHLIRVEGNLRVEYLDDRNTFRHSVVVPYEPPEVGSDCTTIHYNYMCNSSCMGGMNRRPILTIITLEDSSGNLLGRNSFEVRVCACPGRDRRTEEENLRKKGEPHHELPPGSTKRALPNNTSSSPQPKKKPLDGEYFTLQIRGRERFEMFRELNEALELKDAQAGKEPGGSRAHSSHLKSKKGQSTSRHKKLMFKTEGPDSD

As for `CC12CCC(C(=O)C1=O)C2(C)C` (stereo unspecified), the molecule was classed as inactive in [1], in test [2], in test [3], in [4] and in test [5].
As for `CC(C)(C)OC=O`, the result in [1], in [2], in test [3], in [4], in [5] and in test [6] was inactive.
On to `CN(C)CCCNCCC#N`, for which the result in test [7] was inactive.
For `c1ccc2cc3c4ccccc4c4ccccc4c3cc2c1`, the result in test [8], in test [9], in test [10], in test [12], in [15] and in test [16] was inactive. For the same molecule, the outcome in [17], in [18], in test [20], in [21], in test [23] and in [25] was inactive. Also, the AC50 in [11] was 1970 nM (active); in test [13] it was 3010 nM (active); in [14] it was 1970 nM (active); in [19] it was 1980 nM (active); in [22], 3230 nM (active); in test [24], 710 nM (active).
In the case of `CCN(Cc1ccccc1)c1ccccc1`, the molecule was called inactive in test [1], in test [2], in [26], in test [27], in [4] and in test [5]. For the same molecule, the outcome in [6] was inactive.
Regarding `c1ccc(CN(CC2=NCCN2)c2ccccc2)cc1`, the result in [1], in test [2], in test [26], in test [27], in test [4] and in [5] was inactive. For the same molecule, in test [6], the outcome was inactive.
`O=C(Nc1ccc([N+](=O)[O-])cc1)Nc1ccc([N+](=O)[O-])cc1`: the call in test [1], in test [2], in test [26], in test [27], in test [4] and in test [5] was inactive. The result in test [6] was inactive.
